HCV inh: HCV inhibition; Potency, µM (series often up to 41.8 µM), for the others: at the highest dose activity change, negative = inhibition, actives largely listed as inhibitors; AID 651820; Huh7.5.1 HCVcc-Cre infection, luciferase reporter, 44 h; 3.4% of 340,000 active; also: potency is read from the fitted curve at half-maximal effect
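Compounds are dispensed onto cells plated 4 h earlier at 1,000 per well, with HCVcc-Cre virus (about 0.5 moi) added next. Following 44 h of culture, luminescent signal is measured for 15 sec after 15 min with substrate at room temperature.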
FBPA Giardia inh: inhibitors of Giardia lamblia fructose-1,6-bisphosphate aldolase | A8B2U2 | purified Giardia FBPA | Potency, µM (doses to about 59.6 µM), without a hit: at the highest dose activity, negative = inhibition, hits mostly inhibitors | 0.71% of 290,000 active | AID 2451; also: potency is read from the fitted curve at half-maximal effect; nearly all actives have a fitted effect of over 55% in size
Target sequence (A8B2U2 whole entry, looked up): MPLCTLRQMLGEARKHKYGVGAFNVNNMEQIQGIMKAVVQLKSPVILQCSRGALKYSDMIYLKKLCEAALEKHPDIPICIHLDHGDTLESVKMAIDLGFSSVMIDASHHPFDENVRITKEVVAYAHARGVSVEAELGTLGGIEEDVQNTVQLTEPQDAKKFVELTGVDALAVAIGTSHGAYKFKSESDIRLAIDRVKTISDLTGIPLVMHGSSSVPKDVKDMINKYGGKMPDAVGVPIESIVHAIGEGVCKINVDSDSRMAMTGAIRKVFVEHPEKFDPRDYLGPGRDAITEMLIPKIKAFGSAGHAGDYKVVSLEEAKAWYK
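Giardia FBPA (40 nM reagent) was preincubated 10 min at RT with compound (up to 57.5 uM final), then substrate plus GAPDH/TPI/NAD/arsenate coupling system with diaphorase/resazurin was added; resorufin fluorescence (525/598 nm) was read after 20 min.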
VACV mCherry inh: inhibitors of vaccinia virus infection (mCherry reporter signal); Vaccinia virus mCherry reporter infection, fluorescence; Potency, µM (highest dose often 36.5 µM), for the others: top-dose activity change, negative = inhibition, most hits filed as inhibitors; 0.63% of 310,000 active; calls by dose curve; tested in A549 cells; also: potency is read from the fitted curve at half-maximal effect; nearly all actives have a fitted effect of over 35% in size
HCMV antiviral: human cytomegalovirus inhibition; HFF cells, HCMV-luciferase reporter, 72 h; stronger effect = lower value; activity change, negative = inhibition, % at 57.5 µM; 4.5% of 410,000 active; AID 1259415; in the data active = activity change below about -60%; inconclusive = no clear call, values can overlap the other calls; inactive = above about -39%
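Steps: HFFs plated, 16 h 37C; compounds added; HCMV-luciferase added to MOI 1 PFU/cell; 72 h 37C; OneGlo reagent, 5 min room temperature; luminescence read, normalized to controls.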
FMDV inh: antivirals against foot and mouth disease virus; FMDV antiviral cell-based qHTS; Potency, µM (titrated, usually from 57.9 µM), for the others: at the top dose activity change, negative = inhibition, most hits filed as inhibitors; 1.2% of 410,000 active; calls by dose curve; tested in HEK293T cells; also: read-out not given here; potency is read from the fitted curve at half-maximal effect; nearly all actives have a fitted effect of over 45% in size
VACV Venus inh: vaccinia inhibition (Venus reporter); AID 720580; Potency, µM (titrated, usually from 36.5 µM), without a hit: at the highest dose activity change, negative = inhibition, hits mostly inhibitors; 0.46% of 330,000 active; Vaccinia virus Venus reporter expression, fluorescence; calls by dose curve; tested in A549 cells; also: potency is read from the fitted curve at half-maximal effect; nearly all actives have a fitted effect of over 30% in size
Active calls of the source: *; i = inactive; ? = inconclusive; . = no result given; [ ] = another dose, or the depositor's remark. A selection: hits, their analogues and other compounds. The true share with any hit is near 7.5%. Unless noted, calls follow the shape of the dose curve; as a rule, active = well fitted curve in the direction sought with a large enough effect; inconclusive = small, poorly fitted or top-dose-only effect, or another doubt; inactive = no such curve, though single readings can be large; an effect the other way counts as inactive or inconclusive. % is scaled to controls: 0 for no effect and ±100 for the full control effect.

SMILES | HCV inh | FBPA Giardia inh | VACV mCherry inh | HCMV antiviral | FMDV inh | VACV Venus inh
O=C(c1cnccn1)N(CCO)C(c1ccc(-c2ccccc2)cc1)c1nc2ccccc2[nH]1 (centres undefined) | . | . | . | 57 | . | .
COc1ccc(Nc2cc(C)nc3ncnn23)c(OC)c1 | 23% | 0% | . | 76 | 5% | .
COc1ccc(-c2cc(N)n(S(=O)(=O)c3c(F)c(F)c(F)c(F)c3F)n2)cc1OC | ? | 17% | . | -102* | ? | .
COc1ccc(NC(=O)c2nc(SC)ncc2Cl)cc1 | -4% | -5% | i | 0 | 24% | 0%
CCC1CCCCN1C(=O)Cn1c(=O)oc2cc(S(=O)(=O)N3CCCCC3)ccc21 (centres undefined) | . | . | -3% | -12 | 4% | 9%
O=Cc1cc2ccccc2nc1SCc1ccc(Cl)c(Cl)c1 | 7% | . | -8% | -92* | ? | -3%
O=C(N/N=C/c1c(O)ccc2ccccc12)Nc1ccccc1 | ? | . | . | -35 | 32% | .
CSc1ccccc1NC(=O)c1csc(C)c1 | -12% | 9% | . | 14 | 25% | .
Cn1c(-c2cccnc2)cc2cnc(Nc3ccc(OC(F)(F)F)cc3)cc21 | . | . | . | -60* | . | .
O=C(Nc1ccc(Cl)cc1)Nc1nnc(-c2ccncc2)s1 | ? | 0% | -8% | -67* | ? | -26%
CCCCCN1C(=O)c2ccccc2[C@@]2(C(=O)OCC)Cc3cc(OC)ccc3[C@@H]12 | . | . | ? | -109* | 10µM* | ?
CN(C)S(=O)(=O)N(CC(=O)Nc1ccccc1)c1ccccc1 | 4% | 1% | . | -16 | -20% | ?
CCS(=O)(=O)Nc1cc2c3c(c1)CCC(=O)N3CCC2 | -8% | 7% | . | 53 | -10% | .
Cc1ccc(NS(=O)(=O)c2ccc(-c3cnc(C4CC4)o3)cc2)cc1N(C)C | . | . | -19% | ? | -29% | -25%
CCN1CCN(Cc2ccc(NC(=O)c3ccc(C)c(NC(=O)c4nccn4C)c3)cc2C(F)(F)F)CC1 | -12% | -1% | -10% | -16 | 0% | ?
CCCCOc1cccc(C(=O)NC(=S)Nc2cccnc2)c1 | 0% | -20% | ? | -24 | -4% | -1%
COc1cccc(NC(=O)c2nc(S(C)(=O)=O)ncc2Cl)c1 | ? | 11% | ? | -103* | 22µM* | ?
Oc1cc(Nc2ccncc2)cc2cccnc12 | . | . | . | -25 | -18% | .
O=c1c2cn[nH]c2nc(SCc2cccc(Br)c2)n1-c1ccc(Cl)cc1 | . | . | -12% | 8 | 0% | -14%
COc1cc(C(O)c2nc(-c3cccc4cccnc34)cs2)ccc1F (centres undefined) | . | . | ? | 58 | 15% | -9%
CCOC(=O)c1c(C)n(-c2ccc(C)cc2)c2ccc(O)c(CN(C)C)c12 | -7% | 0% | ? | -88* | -17% | -21%
CN(C)C(=O)c1cnc(-c2ccccc2)nc1-c1ccccc1 | -9% | 5% | -6% | -62* | -13% | -11%
CCOC(=O)c1cnn2c(C)cc(-c3ccccc3)nc12 | 10µM* | 25% | . | 42 | 40% | .
Cc1[nH]c2ccccc2c1/C=N/Nc1ccc([N+](=O)[O-])cc1 | 2µM* | ? | ? | -30 | 17% | -21%
COc1ccc(/C=C/C(=O)Nc2cc(S(=O)(=O)N3CCOCC3)ccc2C)cc1OC | -21% | -2% | i | -10 | -25% | -10%
SMILES | HCV inh | FBPA Giardia inh | VACV mCherry inh | HCMV antiviral | FMDV inh | VACV Venus inh
O=C(CN1Cc2ccccc2OC(c2ccsc2)C1)NCc1ccc2c(c1)OCO2 (centres undefined) | . | . | -14% | . | -3% | -5%
COc1ccc(NC(=O)CCS(=O)(=O)c2ccccc2Cl)cc1S(=O)(=O)Nc1ccc(Cl)cc1 | 13µM* | -7% | . | -21 | 28% | .
CCCCCCc1cc2cc(C(=O)Nc3ccc(OC)cc3)c(=O)oc2cc1O | ? | 1% | -15% | -61* | ? | -2%
CC1CCN(S(=O)(=O)c2ccc(NC(=O)Cn3nnc(-c4ccccc4)n3)cc2)CC1 | -5% | 3% | . | -27 | -28% | .
CN(C)c1ccc(Nc2nc3ccccc3n3nnnc23)cc1 | . | . | -8%[7.34 µM] | -62* | ? | -9%[7.34 µM]
COc1ccc(-c2csc(NC(=O)CSCC(=O)Nc3cc(C)on3)n2)cc1OC | ? | . | -12% | -17 | -29% | -9%
Cn1c(SCC(=O)N2CCN(c3ccccc3)CC2)nnc1-c1c[nH]c2ccccc12 | ? | 3% | -24% | -80* | 18µM* | ?
CC1=C(C(=O)Nc2ccc(C)cc2C)C(c2ccc(C(C)C)cc2)n2nc(C(F)(F)F)nc2N1 (centres undefined) | . | . | -26%[7.34 µM] | -34 | -11% | -9%[7.34 µM]
CC1=C(C)/C(=N\OS(=O)(=O)c2ccccc2)C=CC1=O | 13µM* | 4.5µM* | ? | . | 11µM* | ?
CCC(=O)N1CCc2cc(Br)cc(S(=O)(=O)NCCN3CCCCC3C)c21 (centres undefined) | ? | -1% | -22% | -4 | 27% | -20%
Cc1nc2ccccc2c(=O)n1NC(=O)c1ccccc1F | -3% | 8% | . | 52 | -18% | .
NC(=O)C1(N2CCCCC2)CCN(C(=O)CSc2nc(C(F)(F)F)cc(=O)[nH]2)CC1 | 12% | -3% | . | -65* | -17% | -12%
O=C(Nc1ccccc1C(F)(F)F)c1ccc(F)c(S(=O)(=O)N2CCc3ccccc3C2)c1 | . | . | -11% | 15 | -13% | -16%
C#C[C@]1(O)CC[C@H]2[C@@H]3CCC4=Cc5oncc5C[C@]4(C)[C@H]3CC[C@@]21C | 7% | . | 0% | 9 | 40µM* | -20%
COc1ccc(NS(=O)(=O)c2cc(NC(=O)c3cnc(C)cn3)ccc2N2CCCC2)cc1 | ? | -25% | -15% | -65* | 65% | ?
Cc1ccc(C)c(NC(=O)CN(C)C(=O)CCN2C(=O)c3ccccc3C2=O)c1 | 3% | 3% | -13% | 1 | -6% | -7%
CCC1(CC)NC(=O)N(CC(=O)OC(C)C(=O)Nc2ccccc2OC)C1=O (centres undefined) | 8% | . | i | -21 | -19% | -4%
CCc1nc(N2CCN(C(=O)c3ccccc3)CC2)c(C#N)c2c1COC(C)(C)C2 | ? | -3% | ? | -62* | ? | ?
CCCN(CC(=O)Nc1ccccc1OC)C(=O)Cn1c(=O)oc2ccccc21 | 4% | . | -13% | 29 | 27% | -12%
